Measured values published in PubChem BioAssay (Tox21).
Results filed as inconclusive are left out. Activity calls are given as the source filed them. Unless noted, the call rests on the fitted dose curve; in most records, active means well fitted curve in the direction sought with a large enough effect in the repeat runs; inconclusive means weak or mixed curves; inactive means no such curve, though single readings can be large; an effect the other way counts as inactive or inconclusive.

What was measured:
[1] = qHTS assay to identify small molecule agonists of the vitamin D receptor (VDR) signaling pathway - cell viability counter screen (AID 743224); further: series mostly up to about 63 µM; nearly all actives have a fitted effect of over 50% in size
In short: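 Viability is measured in the same wells as the VDR-bla reporter assay: after 16 h compound treatment and 2 h substrate loading, CellTiter-Glo is added and luminescence read 30 min later.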

[2] = qHTS assay to identify small molecule antagonists of the vitamin D receptor (VDR) signaling pathway - cell viability counter screen (AID 743225); further: nearly all actives have a fitted effect of over 50% in size
In short: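 In this counter screen, VDR-bla HEK 293T cells receive test compound plus 3 nM final calcitriol for 16 h at 37C. Room-temperature steps of 2 h with the beta-lactamase substrate, then 30 min with CellTiter-Glo, precede the luminescence read.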

[3] = qHTS assay to identify small molecule agonists of the NFkB signaling pathway (AID 1159509; active means well fitted curve in the direction sought with a large enough effect in the signal ratio in the repeat runs, not every such curve was filed as active; the % refers to the signal ratio; further: series mostly up to about 61 µM)
In short: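 ME-180 NFkB-bla, 2,000 cells/well, overnight plating; cpd pinned in DMSO, 5 h 37 C; B/G FRET substrate 1.5 h RT; ex 405, em 460/530 nm.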

[4] = qHTS assay to identify small molecule agonists of the NFkB signaling pathway - cell viability counter screen (AID 1159515; calls by dose curve; further: series mostly up to about 61 µM; nearly all actives have a fitted effect of over 55% in size)
In short: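 Multiplexed viability readout: after the 5 hr compound exposure and 1.5 hr FRET substrate step, CellTiter-Glo reagent went into the same NFkB-bla ME-180 wells; ATP luminescence was measured after 30 min at room temperature.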

[5] = qHTS assay to identify small molecule agonists of the endoplasmic reticulum stress response signaling pathway (AID 1159516; active means well fitted activation curve with a large enough effect in the signal ratio in the repeat runs, not every such curve was filed as active; the % refers to the signal ratio)
In short: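 Tox21 10K library screened in quantitative HTS format on ESRE-bla HeLa cells, a beta-lactamase reporter under ER stress response element control; 5 hr treatment, FRET read.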

[6] = qHTS assay to identify small molecule agonists of the endoplasmic reticulum stress response signaling pathway - cell viability counter screen (AID 1159517; calls by dose curve; further: series mostly up to about 61 µM; nearly all actives have a fitted effect of over 50% in size)
In short: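 HeLa cells carrying an ESRE-driven beta-lactamase reporter receive compound for 5 hr at 37 C. Cell viability is then gauged with CellTiter-Glo by luminescence, 30 min at room temperature.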

[7] = qHTS assay to identify small molecule antagonists of the retinoid-related orphan receptor gamma (ROR-gamma) signaling pathway - cell viability counter screen (AID 1159520); further: nearly all actives have a fitted effect of over 50% in size
In short: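 Cytotoxicity was read from cellular ATP (CellTiter-Glo luminescence) after 16 hr at 37 C with 1 uM doxycycline induction. The inducer was added 2 hr after compound transfer to Tet-on ROR gamma CHO cells.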

[8] = molecular target: Nuclear receptor ROR-gamma (Homo sapiens) (UniProt P51449); assay: qHTS assay to identify small molecule antagonists of the retinoid-related orphan receptor gamma (ROR-gamma) signaling pathway (AID 1159521)
In short: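 Screening format: cell-based luciferase reporter in CHO cells with doxycycline-inducible RORγ. Compound pre-exposure lasts 2 h, doxycycline is 1 uM final, induction runs 16 h at 37 C, and ONE-Glo luminescence is read.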

[9] = qHTS assay to identify small molecule agonists of the AP-1 signaling pathway - cell viability counter screen (AID 1159525; calls by dose curve; further: nearly all actives have a fitted effect of over 55% in size)
In short: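 Luminescent ATP readout (Cell Titer Glo, 30 min RT), normalised to DMSO and tetra n-octyl ammonium bromide controls. Cells were ME-180 AP-1-bla in 0.5% dialyzed FBS Opti-MEM, with a 5 h, 37 °C compound exposure.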

[10] = qHTS assay to identify small molecule agonists of the AP-1 signaling pathway (AID 1159526; calls by dose curve)
[11] = molecular target: Retinoic acid receptor RXR-alpha (Homo sapiens) (UniProt P19793); assay: qHTS assay to identify small molecule agonists of the RXR signaling pathway (AID 1159527; calls by dose curve; further: nearly all actives have a fitted effect of over 35% in size)
Chain of Retinoic acid receptor RXR-alpha (Homo sapiens) (P19793 whole entry, looked up): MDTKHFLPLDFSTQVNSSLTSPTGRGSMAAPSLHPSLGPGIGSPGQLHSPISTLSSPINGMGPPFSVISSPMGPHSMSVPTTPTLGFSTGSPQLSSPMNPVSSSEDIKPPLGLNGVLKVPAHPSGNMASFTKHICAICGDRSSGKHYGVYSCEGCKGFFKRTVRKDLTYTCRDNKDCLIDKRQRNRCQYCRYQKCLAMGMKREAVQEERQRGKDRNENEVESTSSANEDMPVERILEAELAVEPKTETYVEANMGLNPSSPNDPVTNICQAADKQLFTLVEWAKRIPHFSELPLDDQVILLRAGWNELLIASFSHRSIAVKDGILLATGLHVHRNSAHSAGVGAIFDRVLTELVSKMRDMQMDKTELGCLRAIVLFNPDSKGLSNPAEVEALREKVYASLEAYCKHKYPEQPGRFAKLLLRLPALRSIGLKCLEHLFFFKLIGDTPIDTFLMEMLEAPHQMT
In short: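 Fluorescence ratio readout (460 vs 530 nm) from GeneBLAzer RXR-alpha HEK 293T cells after 16 hr compound treatment; cells seeded 5 hr beforehand in low-serum, charcoal-stripped medium.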

[12] = qHTS assay to identify small molecule agonists of the RXR signaling pathway - cell viability counter screen (AID 1159529)
In short: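 Viability read-out for the RXR-alpha agonist qHTS: luminescent CellTiter-Glo signal after 30 min at RT. HEK 293T bla reporter cells, 2% charcoal-stripped FBS, 16 hr compound incubation; tetraoctyl ammonium bromide as cytotoxic control.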

[13] = qHTS assay to identify small molecule antagonists of the retinoid acid receptor (RAR) signaling pathway - cell viability counter screen (AID 1159551); further: nearly all actives have a fitted effect of over 35% in size
In short: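 Cytotoxicity counter screen in C3RL4 cells: 6 h compound exposure with 1 uM retinol (final), viability from cellular ATP by luminescence.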

[14] = qHTS assay to identify small molecule agonists of the retinoic acid receptor (RAR) signaling pathway (AID 1159553)
In short: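 Agonist activity was scored in C3RL4 cells bearing a retinoic acid response element luciferase construct. Cells were treated with compounds for 6 hr at 37 C, and luciferase signal was measured as luminescence.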

Measured: Potency

OCCBr
inactive: [1] | [2] | [3] | [4] | [5] | [6] | [7] | [8] | [9] | [10] | [11] | [12] | [13]

O=P(O)(Oc1ccccc1)Oc1ccccc1
inactive: [1] | [2] | [3] | [4] | [5] | [6] | [7] | [8] | [9] | [10] | [11] | [12] | [13]

CC(C)CC(N(C)C)C1(c2ccc(Cl)cc2)CCC1 (configuration not stated)
inactive: [1] | [2] | [3] | [4] | [5] | [6] | [7] | [8] | [9] | [10] | [11] | [12] | [13]

CC(C)COP(=O)(OCC(C)C)OCC(C)C
inactive: [1] | [2] | [3] | [4] | [5] | [6] | [7] | [8] | [9] | [10] | [11] | [12] | [13]

CN(C)CCc1ccc(O)cc1
inactive: [1] | [2] | [3] | [4] | [5] | [6] | [7] | [8] | [9] | [10] | [11] | [12] | [13]

CC(N)=S
inactive: [1] | [3] | [4] | [5] | [6] | [7] | [8] | [9] | [10] | [11] | [12] | [13]

CCCSC(=O)N(CCC)CCC
inactive: [1] | [2] | [3] | [4] | [5] | [6] | [7] | [8] | [9] | [10] | [11] | [12] | [13]

NC(=O)c1cc([N+](=O)[O-])cc([N+](=O)[O-])c1
inactive: [1] | [2] | [3] | [4] | [5] | [6] | [7] | [8] | [9] | [10] | [11] | [12] | [13]

COc1cc(OC)nc(NC(=O)NS(=O)(=O)c2ncccc2OCC(F)(F)F)n1
inactive: [1] | [2] | [3] | [4] | [5] | [6] | [7] | [8] | [9] | [10] | [11] | [12] | [13]

O=C(CCN1CC1)OCC(CO)(COC(=O)CCN1CC1)COC(=O)CCN1CC1
inactive: [1] | [2] | [3] | [4] | [5] | [6] | [7] | [8] | [9] | [10] | [11] | [12] | [13]

COc1cc(OC)nc(Oc2cccc(Oc3nc(OC)cc(OC)n3)c2C(=O)O)n1
inactive: [3] | [4] | [5] | [6] | [7] | [8] | [9] | [10] | [11] | [12] | [13]

CCCCCCI
inactive: [1] | [2] | [3] | [4] | [5] | [6] | [7] | [8] | [9] | [10] | [11] | [12] | [13]

Fc1cc(Br)ccc1CBr
inactive: [1] | [2] | [3] | [4] | [5] | [6] | [7] | [8] | [9] | [10] | [11] | [12] | [13]

C[N+](=O)[O-]
inactive: [1] | [2] | [3] | [4] | [5] | [6] | [7] | [8] | [9] | [10] | [11] | [12] | [13]

CCCCP(CCCC)CCCC
inactive: [1] | [2] | [3] | [4] | [5] | [6] | [7] | [8] | [9] | [10] | [11] | [12] | [13]

O=C(CCCN1CCC(n2c(=O)[nH]c3ccccc32)CC1)c1ccc(F)cc1
inactive: [1] | [2] | [3] | [4] | [5] | [6] | [7] | [8] | [9] | [10] | [11] | [12] | [13]

OCCSCSCCO
inactive: [1] | [3] | [4] | [5] | [6] | [7] | [8] | [9] | [10] | [11] | [12] | [13]

CCCCN(CCCCO)N=O
inactive: [1] | [2] | [3] | [4] | [5] | [6] | [7] | [8] | [9] | [10] | [12] | [13] | [14]

OC(Cn1cncn1)(c1ccc(F)cc1)c1ccccc1F (configuration not stated)
inactive: [1] | [2] | [3] | [4] | [5] | [6] | [7] | [8] | [9] | [10] | [11] | [13]

CCOP(=S)(OCC)Oc1nc(Cl)n(C(C)C)n1
inactive: [1] | [3] | [4] | [5] | [6] | [7] | [8] | [9] | [10] | [12] | [13] | [14]

CC1(C)COP(Oc2ccccc2)OC1
inactive: [1] | [2] | [3] | [4] | [5] | [6] | [7] | [8] | [9] | [10] | [12] | [13] | [14]
